Several values for one entry are separate records, joined by “and”; a condition that tells them apart may be missing. Equal values may be shown once. Records with an inconclusive call do not appear. Activity calls are given as the source filed them. Calls follow the shape of the dose curve; as a rule, active = well fitted cell-killing curve with a large enough effect; inconclusive = small, poorly fitted or top-dose-only effect; inactive = flat fitted curve, though single readings scatter. Peptide text beside a SMILES is read from it.
test: Cellular viability qHTS for adrenocortical cancer (ACC) cell line SW-13 (AID 1963989); conditions: SW-13 ACC cells viability, CellTiter-Glo, 48 h; activity (max response): stronger effect = lower value;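 also: cells grown in serum-free medium with ITS supplement; % is scaled to controls: 0 for no effect and ±100 for the full control effect; nearly all actives have a fitted effect of over 65% in size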
Procedure, shortened: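 Viability was read as CellTiter-Glo luminescence after 48 h compound treatment (up to 46 uM final) of SW-13 cells grown serum-free; titration curves were fit with a four-parameter logistic model to give IC50 and efficacy.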

Structure (SMILES) | activity (max response)
Nc1ccn([C@@H]2CS[C@H](CO)O2)c(=O)n1 | 7.41% (inactive)
N[C@@H]1CONC1=O | 0.98% (inactive) and -6.89% (inactive)
Cc1nc2c([nH]1)CCN(C(=O)c1ccc(NC(=O)c3ccccc3-c3ccccc3)cc1)c1ccccc1-2 | -19.1% (inactive)
COC(=O)[C@H](Cc1ccccc1)NC(=O)[C@@H](N)CC(=O)O (H-Asp-Phe-OMe) | 0.253% (inactive) and -5.37% (inactive)
CCC(C)(Oc1ccc(C2(c3ccc(OC(C)(CC)C(=O)O)cc3)CCCCC2)cc1)C(=O)O (stereo unspecified) | -4.64% (inactive) and -4.83% (inactive)
Nc1ccc(S(N)(=O)=O)cc1 | 16.5% (inactive) and -23.7% (inactive)
CNS(=O)(=O)CCc1ccc2[nH]cc(C3CCN(C)CC3)c2c1 | -14.7% (inactive)
CCOCC(O)COc1ccc(NC(=O)CC[S+](C)C)cc1 (stereo unspecified) | 1.78% (inactive) and -20% (inactive)

test: Cellular viability qHTS for adrenocortical cancer (ACC) cell line NCI-H295R (AID 1963990); conditions: CellTiter-Glo ATP luminescence, 48 h; series mostly up to 46.1 µM; activity change, negative = viability loss: at the top concentration;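 also: 0% = DMSO only wells and -100% = full killing with cytotoxic reference compound; nearly all actives have a fitted effect of over 60% in size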
Procedure, shortened: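 CellTiter-Glo ATP luminescence, read 48 h after compound addition, measured viability of NCI-H295R adrenocortical cells grown serum-free with ITS. Final concentrations spanned up to 46 uM. Data normalized to DMSO and doxorubicin, fitted for IC50 and maximal response.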

Structure (SMILES) | activity change, negative = viability loss | Potency
Nc1ccn([C@@H]2CS[C@H](CO)O2)c(=O)n1 | 4.11% (inactive) | 
N[C@@H]1CONC1=O |  | inactive
Cc1nc2c([nH]1)CCN(C(=O)c1ccc(NC(=O)c3ccccc3-c3ccccc3)cc1)c1ccccc1-2 | -20.3% (inactive) | 
COC(=O)[C@H](Cc1ccccc1)NC(=O)[C@@H](N)CC(=O)O (H-Asp-Phe-OMe) |  | inactive
CCC(C)(Oc1ccc(C2(c3ccc(OC(C)(CC)C(=O)O)cc3)CCCCC2)cc1)C(=O)O (stereo unspecified) | -25.4% (inactive) | 
Nc1ccc(S(N)(=O)=O)cc1 |  | inactive
CNS(=O)(=O)CCc1ccc2[nH]cc(C3CCN(C)CC3)c2c1 | 1.99% (inactive) | 
CCOCC(O)COc1ccc(NC(=O)CC[S+](C)C)cc1 (stereo unspecified) |  | inactive

From PubChem BioAssay (NCATS)
